Hit rate of the full screen: of about 1,200 compounds, about 650 (54%) were called active. Another 5% or so got no clear call; they are omitted.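 Rule for the calls: active = signal-lowering curve whose fitted half-maximal concentration is at or below ten times the top valid dose tested; inconclusive = flat curve with 30 to 70% inhibition, or poor fit; inactive = signal increase, flat within 30%, or potency beyond limit.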 The set was probably picked from earlier hits. Only a sample is shown. Entries with a potency or affinity are not part of this list.
Assay: EBV LMP1 TES2 canonical NF-kB signalling blockers – cell-based, HEK293, luciferase, cherry-pick, dose response (AID 588343);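 note: 0% = median of neutral control wells and -100% = MG132 positive control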
Conditions: HEK293 LMP1 TES2 NF-kB luciferase reporter, 16 h; series mostly up to 35 µM; activity change, negative = inhibition: at the top concentration

Activity change, negative = inhibition, inactive:
COc1ccc(NC(=O)C2CCCN(S(=O)(=O)c3cccc4nonc34)C2)c(OC)c1 (stereo unspecified) -11.2%
Cc1ccc(C)c(N2CCN(S(=O)(=O)c3ccc4c(c3)CCN4C(=O)CCC(=O)O)CC2)c1 -3.45%
O=C(N1CCOCC1)N1CCN(S(=O)(=O)c2ccc(Cl)cc2)C1 -7.57%
COc1ccc(/C=C\C(=O)NCc2ccc3c(c2)cc(C)n3C)cc1OC -4.59%
COc1ccc(/C=N/N=C/c2ccc(OC)c(OC)c2)cc1OC 9.12%
Cc1cc(C)c(S(=O)(=O)Nc2nnc(CC(C)C)s2)c(C)c1 6.39%
CC1(C)CC(NS(=O)(=O)c2ccc(F)cc2)CC(C)(C)N1 -4.19%
O=C(Nc1ccncc1)OCc1ccccc1 -5.3%
CN(C)CC(C)(C)CNS(=O)(=O)c1ccc(OC(F)(F)F)cc1 4.61%
COc1ccc(C(=O)N2CC(=O)Nc3ccccc32)cc1S(=O)(=O)N1CCCC1 15.1%
COc1ccc(NC(=O)COC(=O)/C=C/c2ccc(OC)c(S(=O)(=O)N3CCOCC3)c2)cc1 -2.68%
O=C(O)[C@@H]1[C@H]2C[C@H]3c4[nH]c5ccccc5c4CCN3C[C@@H]2CC[C@@H]1O -1.94%
CCc1ccccc1N(CC(=O)NCc1ccco1)C(=O)c1snc(C(N)=O)c1N 0.513%
CC(C)(C)C(=O)Nc1nnc(SCC(=O)Nc2ccc3c(c2)OCO3)s1 -4.9%
COC(=O)c1ccc(CSc2nc3c(c(=O)n2-c2ccc(C)cc2)SCC3)o1 21.4%
COc1ccc(-n2c(SCC(=O)Nc3ccc4c(c3)OCO4)nc3c(c2=O)SCC3)cc1 -8.49%
O=C(Cn1ccc(C(F)(F)F)n1)Nc1cccc(S(=O)(=O)N2CCCCC2)c1 6.67%
O=C(CN1CCN(S(=O)(=O)c2ccc(F)cc2)CC1)Nc1cccc(C(F)(F)F)c1 40.9%
Cc1cccc(C)c1NC(=O)CN(C)C(=O)c1ccc(-c2cccc(C(F)(F)F)c2)o1 -0.08%
Cc1ccc(-n2ccc(=O)c(C(=O)Nc3ccc(S(=O)(=O)N4CCOCC4)cc3)n2)cc1 -5.67%
O=C(NCCc1cn2ccccc2n1)C1CCCCC1 -4.95%
NC(=O)N/N=C/c1ccc(N2CCOCC2)s1 -23.2%
Cc1ccc(CNC(=O)C(=O)NCC2OCCN2S(=O)(=O)c2ccc(Cl)cc2)cc1 (stereo unspecified) -9.64%
CN(C)CCCC1(c2ccc(F)cc2)OCc2cc(C#N)ccc21 (stereo unspecified) -2.99%
CC(=O)O[C@]1(C(C)=O)CC[C@H]2[C@@H]3C=C(C)C4=CC(=O)CC[C@@H]4[C@H]3CC[C@@]21C 13.3%
CC(C)Oc1ccc(C2CC(=O)NC2=O)cc1 (stereo unspecified) -6.47%
COc1ccc(/C(CC2OC(=O)c3ccccc32)=N\NC(N)=O)cc1 (stereo unspecified) 11.8%
COc1cc(NC(=S)N2CCN(CCO)CC2)cc(OC)c1 -1.75%
Cc1ccc(/C=N/NC(=O)c2cc(-c3ccccc3)nc3ccccc23)o1 -0.376%
COC(=O)c1[nH]c2cccc(C)c2c1NC(=O)CN1CCCc2ccccc21 -10.2%
CCCCOc1ccc2c(c1)/C(=C(\C(Cl)=C(Cl)Cl)[N+](=O)[O-])N2 -10.4%
COCCNC(=O)C(=O)NCC1OCCN1C(=O)c1ccc(Cl)cc1 (stereo unspecified) -6.53%
COCCCn1cnnc1SCC(=O)Nc1ccc(S(=O)(=O)N2CCCC2)cc1 -5%
CNc1ccc(Br)cc(C(=O)/C=C/c2cccc(OC)c2)c1=O 7.05%
CN(CCNC(=O)C1CCN(S(=O)(=O)N2CCOCC2)CC1)CCc1ccccc1 5.33%
Cn1cccc1/C=N/n1c(-c2ccc(Cl)cc2Cl)n[nH]c1=S -16.1%
COc1ccc(CN2C(=O)c3cccnc3C2Nc2cc(Cl)ccc2OC)cc1 (stereo unspecified) 7.84%
COc1ccc(-c2nc(C)ncc2-c2ccccc2)c(O)c1 14%
O=C(COC(=O)c1cc2ccccc2cc1O)NCc1ccccc1 2.44%
O=C(Nc1ccccn1)NC1CCCCC1 25.1%
Cc1ccc(NC(=O)NNS(=O)(=O)c2ccc(Br)cc2)cc1 -5.64%
CC1CN(c2cc(=O)n(-c3ccccc3)c(=O)[nH]2)CC(C)O1 (stereo unspecified) 9.32%
Cc1ccc(-n2nc(C(=O)NCc3ccc(C)o3)c3c4ccccc4n(C)c3c2=O)cc1 1.78%
Nc1nc(N)nc(-c2cc(Cl)ccc2Cl)n1 1.16%
COc1ccccc1NC(=O)Cn1nnc(-c2ccccc2NS(=O)(=O)c2ccccc2)n1 13.3%
CC1CCCN(C(=O)COC(=O)c2n[nH]c3ccccc23)C1 (stereo unspecified) -9.33%
COc1ccc(S(=O)(=O)NCC(c2cccnc2)N2CCN(c3ccc(F)cc3)CC2)cc1C (stereo unspecified) -9.56%
COc1ccc(-c2[nH]ncc2/C=N\NS(=O)(=O)c2ccc(Cl)cc2)cc1 -21.3%
CC1(C)CC(=O)C(CC2=C(O)CC(C)(C)CC2=O)=C(O)C1 -2.16%
COc1ccccc1OCc1ccc(C(=O)c2ccccc2)cc1 12.8%
CSc1ccccc1OCc1cc(C(=O)N2CCC[C@H]2C(N)=O)no1 -1.13%
Cc1ccc(C(=O)NCC(=O)N(C)Cc2cccc(F)c2)s1 -9.68%
CCCC(=O)C1=C(O)C(C(=O)OC)C(C)(C)CC1=Nc1ccncc1 (stereo unspecified) 19.9%
CSc1ccccc1NC(=O)CN1CCCCC1C (stereo unspecified) 13.4%
CCSc1nnc(NC(=O)CCn2c(=O)oc3ccccc32)s1 4.22%
CCOc1cc(C(=O)OC(C)C(=O)Nc2ncc(Cl)cc2Cl)ccc1OCC(=O)N1CCOCC1 (stereo unspecified) 8.92%
O=C(CN1C(=O)c2ccccc2C1=O)NNC1=NS(=O)(=O)c2ccccc21 -3.6%
Cc1onc(-c2c(Cl)cccc2Cl)c1C(=O)N[C@@H]1C(=O)N2[C@@H]1SC(C)(C)[C@@H]2C(=O)O -8.5%
COc1ccccc1N1CCN(CCCNC(=O)C2CCCN(c3ncnc4c3nc3n4CCCCC3)C2)CC1 (stereo unspecified) 0.249%
C=CCN1CCN(C(CC(C)C)c2nnnn2CCOC)CC1 (stereo unspecified) -11.1%
Cn1c(CC(=O)Nc2ccc(F)cc2)nnc1SCC(=O)Nc1nncs1 10.7%
O=C(Cn1nc(C(F)(F)F)c2c1CCC2)NC1CCCCC1 -2.62%
O=C(CCCN1C(=O)[C@H]2CC=CC[C@H]2C1=O)NCc1nc(-c2ccc(Cl)cc2)no1 -18.8%
O=C(O)CCc1nc(-c2ccc(Cl)cc2)no1 4.11%
COc1ccc(NC(=O)CCS(=O)(=O)c2ccc3c(c2)CCN3C(C)=O)cc1 -5.97%
Cc1ccccc1NC(=O)CN1C(=O)S/C(=C\c2cccn2-c2cccc(C(=O)O)c2)C1=O -6.82%
